Records with an inconclusive call do not appear. The source made the active and inactive calls. The call rests on the fitted dose curve; in most records, active means well fitted cell-killing curve with a large enough effect; inconclusive means small, poorly fitted or top-dose-only effect; inactive means no such curve, though single readings can be large or run the other way.
experiment: qHTS of pediatric cancer cell lines to identify multiple opportunities for drug repurposing: Primary screen for SJ-GBM2 cells (AID 1347091); details: SJ-GBM2 viability, CellTiter-Glo luminescence, 48 h; series mostly up to 46 µM; activity change, negative = cytotoxic: at the top concentration;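 on activity change, negative = cytotoxic: plate controls were DMSO neutral control for no effect and bortezomib for full effect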
In short: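 Eight- or eleven-point concentration series, 48 h treatment at 37 degrees C in growth media; readout CellTiter-Glo luminescence. Potency and efficacy were taken from the concentration-response curves.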
Potency means the concentration at half of the fitted maximal effect.

Structure (SMILES) | Potency | activity change, negative = cytotoxic
CCN1CCN(Cc2ccc(-c3cc4c(N[C@H](C)c5ccccc5)ncnc4[nH]3)cc2)CC1 | 0.332 µM (active) | 
CCc1c2c(nc3ccc(O)cc13)-c1cc3c(c(=O)n1C2)COC(=O)[C@]3(O)CC | 0.0066 µM (active) | 
CNC(=O)c1ccc(N2C(=S)N(c3cnc(C#N)c(C(F)(F)F)c3)C(=O)C23CCC3)cc1F | 7.43 µM (active) | 
Cc1ccc(C(=O)Nc2cccc(C(F)(F)F)c2)cc1-c1ccc2nc(NCCN3CCOCC3)ncc2c1 | 6.62 µM (active) | 
CCc1cc2c(cc1N1CCC(N3CCOCC3)CC1)C(C)(C)c1[nH]c3cc(C#N)ccc3c1C2=O |  | -58.6% (inactive)
CN1CCN(c2ccc3nc(-c4c(N)c5c(F)cccc5[nH]c4=O)[nH]c3c2)CC1 | 20.9 µM (active) | 
Clc1cccc(-c2nnnn2Cc2cccnc2)c1Cl |  | 8.41% (inactive)
COc1cc(C)c(Sc2cnc(NC(=O)c3ccc(CNC(C)C(C)C)cc3)s2)cc1C(=O)N1CCN(C(C)=O)CC1 (stereo not drawn) | 18.7 µM (active) | 
CN1CCN(Cc2ccc(NC(=O)Nc3ccc(Oc4cc(NC(=O)C5CC5)ncn4)cc3)cc2C(F)(F)F)CC1 | 0.372 µM (active) | 
CC(C)c1ccccc1Cc1cc(C(=O)Nc2ccc(S(=O)(=O)c3ccccc3C(C)(C)C)cc2)c(O)c(O)c1O | 2.96 µM (active) | 
O=C(c1cncc(Br)c1)N1CCC(N2CCCC2)CC1 |  | 15.4% (inactive)
CNC(=O)c1ccccc1Nc1nc(Nc2ccc(N3CCOCC3)cc2OC)ncc1Cl | 2.35 µM (active) | 
Nc1nc(NCCNc2ncc(-n3ccnc3)c(-c3ccc(Cl)cc3Cl)n2)ccc1[N+](=O)[O-] | 4.69 µM (active) | 

From PubChem BioAssay (NCATS)
